# Targets with a hit are over-represented here; the source holds about 7,900 in all. About 0.6% of all pairs of compound and target were hits. A number with no mark means an inactive call.
# Key:
# Test in all cases: log2 fold change, soluble protein after heating vs DMSO (PISA); higher = thermal stabilisation; K562 cells, 10 uM, 30 min; active = over 0.2 and 3.5 SD of the protein, either way, in both replicates (recomputed)
# [1] = compound: NC(=O)Nc1cc(-c2cccc(F)c2)sc1C(=O)N[C@H]1CCCNC1
# In short: (§1)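 Values are thermal stability changes relative to control samples and are taken from duplicates. They are stated as log2 fold changes. Before quantification by TMTpro 16plex LC-MS/MS with equalised channel sums, K562 cells at 2×10^6 cells/mL were treated with 10 μM compound for 30 min, heated in aliquots for 3 min across 48°C-58°C, pooled, extracted in PBS with 0.5% NP-40 at 4°C, and centrifuged at 21,000xg for 90 min to give the soluble supernatant.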
# [2] = compound: NC(=O)c1cnc(N[C@@H]2CCCC[C@@H]2N)nc1Nc1cccc(-n2nccn2)c1
# In short: as §1
# [3] = compound: NC1(c2ccc(-c3nc4ccn5c(=O)[nH]nc5c4cc3-c3ccccc3)cc2)CCC1
# In short: as §1
# [4] = compound: NCC(=O)Nc1ccc(-n2nc(C(F)(F)F)cc2-c2ccc3c(ccc4ccccc43)c2)cc1
# In short: as §1
# entinostat = compound: Nc1ccccc1NC(=O)c1ccc(CNC(=O)OCc2cccnc2)cc1 [entinostat]
# In short: as §1
# vorinostat = compound: O=C(CCCCCCC(=O)Nc1ccccc1)NO [vorinostat]
# In short: as §1
# citarinostat = compound: O=C(CCCCCCNC(=O)c1cnc(N(c2ccccc2)c2ccccc2Cl)nc1)NO [citarinostat]
# In short: as §1
# silmitasertib = compound: O=C(O)c1ccc2c(c1)nc(Nc1cccc(Cl)c1)c1ccncc12 [silmitasertib]
# In short: as §1
# [5] = compound: O=C1NC(=O)C(c2cnc3ccccn23)=C1c1cn2c3c(cc(F)cc13)CN(C(=O)N1CCCCC1)CC2
# In short: as §1
# [6] = compound: c1cc(OCCN2CCCCC2)cc(-c2n[nH]c3ccc(-c4nnc[nH]4)cc23)c1
# In short: as §1
# Sequence of UniProt Q14974 (Q14974 whole entry, looked up): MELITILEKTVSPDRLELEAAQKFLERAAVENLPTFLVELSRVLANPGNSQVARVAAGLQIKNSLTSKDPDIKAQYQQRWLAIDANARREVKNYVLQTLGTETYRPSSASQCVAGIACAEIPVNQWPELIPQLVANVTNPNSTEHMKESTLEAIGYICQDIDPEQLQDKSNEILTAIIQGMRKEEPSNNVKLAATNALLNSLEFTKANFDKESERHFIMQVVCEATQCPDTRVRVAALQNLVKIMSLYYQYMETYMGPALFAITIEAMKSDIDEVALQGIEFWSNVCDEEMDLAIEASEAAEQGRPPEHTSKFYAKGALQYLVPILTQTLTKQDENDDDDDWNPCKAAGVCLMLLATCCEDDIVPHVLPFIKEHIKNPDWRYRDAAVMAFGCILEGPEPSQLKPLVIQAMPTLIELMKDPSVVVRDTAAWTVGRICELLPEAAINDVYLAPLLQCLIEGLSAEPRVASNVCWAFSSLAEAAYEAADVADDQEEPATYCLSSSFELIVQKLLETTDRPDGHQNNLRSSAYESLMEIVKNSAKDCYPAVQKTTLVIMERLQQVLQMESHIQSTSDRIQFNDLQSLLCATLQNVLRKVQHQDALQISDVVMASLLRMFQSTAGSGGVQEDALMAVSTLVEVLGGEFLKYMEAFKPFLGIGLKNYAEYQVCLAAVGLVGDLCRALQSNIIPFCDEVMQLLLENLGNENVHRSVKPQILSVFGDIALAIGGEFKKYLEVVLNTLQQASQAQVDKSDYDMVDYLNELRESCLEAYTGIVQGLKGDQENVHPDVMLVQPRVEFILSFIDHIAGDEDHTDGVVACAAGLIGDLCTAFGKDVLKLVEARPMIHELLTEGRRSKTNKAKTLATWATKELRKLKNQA
# Sequence of UniProt P53778 (P53778 whole entry, looked up): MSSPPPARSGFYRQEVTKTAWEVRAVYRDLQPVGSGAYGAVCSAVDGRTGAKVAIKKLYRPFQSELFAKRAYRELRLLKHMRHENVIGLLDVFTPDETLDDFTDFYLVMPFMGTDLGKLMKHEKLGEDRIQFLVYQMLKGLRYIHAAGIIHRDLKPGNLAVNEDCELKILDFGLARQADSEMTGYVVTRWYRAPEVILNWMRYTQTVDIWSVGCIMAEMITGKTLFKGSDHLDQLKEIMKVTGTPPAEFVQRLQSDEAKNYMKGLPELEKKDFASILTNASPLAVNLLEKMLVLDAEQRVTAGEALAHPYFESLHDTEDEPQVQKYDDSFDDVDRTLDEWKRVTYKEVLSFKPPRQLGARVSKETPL
# Sequence of UniProt Q96GA3 (Q96GA3 whole entry, looked up): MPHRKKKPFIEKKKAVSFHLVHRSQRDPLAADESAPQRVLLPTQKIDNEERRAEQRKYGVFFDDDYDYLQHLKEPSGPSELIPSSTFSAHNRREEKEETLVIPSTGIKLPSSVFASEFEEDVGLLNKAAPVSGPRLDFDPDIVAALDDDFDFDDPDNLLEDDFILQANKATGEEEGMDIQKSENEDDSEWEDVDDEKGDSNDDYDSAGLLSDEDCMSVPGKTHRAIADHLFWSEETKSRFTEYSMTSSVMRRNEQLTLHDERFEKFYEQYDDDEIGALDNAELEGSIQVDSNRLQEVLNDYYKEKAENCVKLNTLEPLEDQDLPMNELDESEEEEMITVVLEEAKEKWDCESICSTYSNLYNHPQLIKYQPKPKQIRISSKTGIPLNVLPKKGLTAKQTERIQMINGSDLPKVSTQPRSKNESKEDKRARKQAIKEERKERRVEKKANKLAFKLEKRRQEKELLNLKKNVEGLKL
# Sequence of UniProt Q9Y4K4 (Q9Y4K4 whole entry, looked up): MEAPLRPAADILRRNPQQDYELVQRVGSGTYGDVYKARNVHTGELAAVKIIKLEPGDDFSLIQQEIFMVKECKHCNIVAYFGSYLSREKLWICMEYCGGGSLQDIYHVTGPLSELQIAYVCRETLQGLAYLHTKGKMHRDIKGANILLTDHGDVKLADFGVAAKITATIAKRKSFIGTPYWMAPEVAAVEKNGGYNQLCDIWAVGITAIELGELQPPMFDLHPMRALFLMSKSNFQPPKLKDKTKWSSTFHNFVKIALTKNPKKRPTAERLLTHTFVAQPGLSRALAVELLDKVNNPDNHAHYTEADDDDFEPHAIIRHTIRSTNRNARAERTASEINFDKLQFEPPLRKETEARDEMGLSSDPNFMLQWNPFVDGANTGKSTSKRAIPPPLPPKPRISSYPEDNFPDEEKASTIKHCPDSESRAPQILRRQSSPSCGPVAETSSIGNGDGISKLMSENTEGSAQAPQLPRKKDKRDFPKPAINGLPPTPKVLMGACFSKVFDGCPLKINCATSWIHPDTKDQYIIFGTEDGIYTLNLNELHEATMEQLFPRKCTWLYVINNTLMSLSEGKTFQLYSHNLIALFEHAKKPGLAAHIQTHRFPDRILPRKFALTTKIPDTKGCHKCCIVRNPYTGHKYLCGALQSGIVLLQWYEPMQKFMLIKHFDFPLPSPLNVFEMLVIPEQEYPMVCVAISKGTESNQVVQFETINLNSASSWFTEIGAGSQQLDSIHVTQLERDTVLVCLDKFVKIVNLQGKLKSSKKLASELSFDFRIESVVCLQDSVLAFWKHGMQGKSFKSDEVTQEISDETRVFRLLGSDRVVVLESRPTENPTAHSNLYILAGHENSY
# Sequence of UniProt P45984 (P45984 whole entry, looked up): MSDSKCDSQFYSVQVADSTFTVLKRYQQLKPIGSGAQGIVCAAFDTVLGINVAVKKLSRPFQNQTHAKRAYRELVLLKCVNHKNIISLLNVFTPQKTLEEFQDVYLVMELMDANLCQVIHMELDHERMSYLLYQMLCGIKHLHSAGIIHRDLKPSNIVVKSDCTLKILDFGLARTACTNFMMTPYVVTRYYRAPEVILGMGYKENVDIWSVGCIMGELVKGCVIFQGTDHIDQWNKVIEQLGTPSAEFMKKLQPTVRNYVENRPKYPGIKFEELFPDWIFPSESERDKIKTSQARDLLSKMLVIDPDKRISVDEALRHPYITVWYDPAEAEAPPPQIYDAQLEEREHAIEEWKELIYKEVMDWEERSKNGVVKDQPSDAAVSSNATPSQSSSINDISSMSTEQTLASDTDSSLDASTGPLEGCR
# Sequence of UniProt A1L0T0 (A1L0T0 whole entry, looked up): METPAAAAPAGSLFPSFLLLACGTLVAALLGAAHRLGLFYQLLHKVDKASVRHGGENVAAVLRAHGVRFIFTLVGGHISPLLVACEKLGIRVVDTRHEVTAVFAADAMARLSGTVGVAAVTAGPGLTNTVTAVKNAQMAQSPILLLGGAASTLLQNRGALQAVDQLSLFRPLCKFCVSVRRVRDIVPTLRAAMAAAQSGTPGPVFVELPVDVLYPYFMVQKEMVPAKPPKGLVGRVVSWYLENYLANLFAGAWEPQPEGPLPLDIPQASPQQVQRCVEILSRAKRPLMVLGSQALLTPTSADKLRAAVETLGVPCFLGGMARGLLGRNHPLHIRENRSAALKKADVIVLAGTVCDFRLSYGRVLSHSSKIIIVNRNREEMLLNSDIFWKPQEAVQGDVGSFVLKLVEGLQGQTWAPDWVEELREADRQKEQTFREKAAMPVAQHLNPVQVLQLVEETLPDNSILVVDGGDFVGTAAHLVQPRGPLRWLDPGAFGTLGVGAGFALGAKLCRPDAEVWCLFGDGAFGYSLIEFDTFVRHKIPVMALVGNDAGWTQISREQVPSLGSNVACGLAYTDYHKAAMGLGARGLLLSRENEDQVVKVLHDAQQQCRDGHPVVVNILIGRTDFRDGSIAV
# Sequence of UniProt P23276 (P23276 whole entry, looked up): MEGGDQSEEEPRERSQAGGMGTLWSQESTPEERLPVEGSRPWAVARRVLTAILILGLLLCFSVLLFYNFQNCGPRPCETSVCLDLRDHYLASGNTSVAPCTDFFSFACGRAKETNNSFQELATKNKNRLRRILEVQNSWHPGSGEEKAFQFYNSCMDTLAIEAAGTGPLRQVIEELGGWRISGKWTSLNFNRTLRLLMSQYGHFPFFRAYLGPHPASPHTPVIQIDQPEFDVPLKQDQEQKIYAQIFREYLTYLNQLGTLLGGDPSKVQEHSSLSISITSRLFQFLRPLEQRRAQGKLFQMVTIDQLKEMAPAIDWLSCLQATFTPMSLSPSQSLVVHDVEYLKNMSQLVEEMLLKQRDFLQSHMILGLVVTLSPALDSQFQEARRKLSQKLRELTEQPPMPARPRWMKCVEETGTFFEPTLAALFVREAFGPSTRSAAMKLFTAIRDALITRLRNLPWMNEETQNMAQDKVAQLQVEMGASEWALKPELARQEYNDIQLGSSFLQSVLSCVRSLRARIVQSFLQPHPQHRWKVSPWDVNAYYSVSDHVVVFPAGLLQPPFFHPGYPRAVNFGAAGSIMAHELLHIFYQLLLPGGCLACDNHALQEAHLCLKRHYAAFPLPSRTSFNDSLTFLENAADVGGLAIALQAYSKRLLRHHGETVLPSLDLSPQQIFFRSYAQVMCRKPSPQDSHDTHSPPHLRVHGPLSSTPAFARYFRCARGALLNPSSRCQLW
# Sequence of UniProt Q9C0E8 (Q9C0E8 whole entry, looked up): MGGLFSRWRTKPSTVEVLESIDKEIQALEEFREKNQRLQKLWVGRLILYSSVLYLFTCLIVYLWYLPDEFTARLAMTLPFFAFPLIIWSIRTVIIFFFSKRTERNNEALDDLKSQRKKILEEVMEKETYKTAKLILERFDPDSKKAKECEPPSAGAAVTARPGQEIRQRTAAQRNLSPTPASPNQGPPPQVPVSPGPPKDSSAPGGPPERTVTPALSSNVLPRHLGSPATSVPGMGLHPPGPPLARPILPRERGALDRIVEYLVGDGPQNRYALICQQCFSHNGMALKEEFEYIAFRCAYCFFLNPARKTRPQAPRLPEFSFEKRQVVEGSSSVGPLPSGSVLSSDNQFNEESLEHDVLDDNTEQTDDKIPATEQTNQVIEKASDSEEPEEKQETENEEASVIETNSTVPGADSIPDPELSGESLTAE
Target,log2 fold change [1],log2 fold change [2],log2 fold change [3],log2 fold change [4],log2 fold change (entinostat),log2 fold change (vorinostat),log2 fold change (citarinostat),log2 fold change (silmitasertib),log2 fold change [5],log2 fold change [6]
LEMD2 (UniProt Q8NC56),0.008,-0.139,-0.112,-0.157,0.004,0.04,0.058,-0.044,-0.02,-0.046
KMT2C isoform 3 (UniProt Q8NEZ4),-0.021,0.046,-0.756 (active),-0.006,-0.03,0.19,0.104,-0.052,-0.094,-0.076
KPNB1 (UniProt Q14974),0.025,-0.087,-0.073,-0.037,0.055,0.038,0.097,0.099,0.068,-0.059
MAP3K4 isoform 2 (UniProt Q9Y6R4),0.036,-0.025,-0.104,-0.025,-0.027,-0.019,0.006,0,-0.029,-0.075
LNPK (UniProt Q9C0E8),0.011,0.01,0.009,0.014,-0.013,-0.006,0.002,0.072,-0.051,-0.006
MAPK12 (UniProt P53778),-0.076,-0.095,-0.09,0.014,0.012,0.08,0.046,-0.006,0.348 (active),0.018
LMBRD2 (UniProt Q68DH5),0.028,0.044,0.099,-0.025,-0.011,-0.015,0.057,-0.049,-0.09,-0.005
LDAH isoform 2 (UniProt Q9H6V9),-0.049,0.018,0.979 (active),-0.041,0.014,-0.011,0.061,0.014,-0.16,-0.057
LARP4B (UniProt Q92615),0.028,-0.042,0.048,0.022,0.038,0.027,-0.001,0.008,0.086,-0.112
KHDC4 (UniProt Q7Z7F0),-0.017,-0.003,-0.078,-0.034,0.009,0.028,0.08,0.01,-0.155,-0.052
LIMD1 (UniProt Q9UGP4),0.009,0.005,0.004,-0.029,-0.038,0.025,0.052,0.03,-0.06,0.01
KIF1B isoform 4 (UniProt O60333),0.043,-0.059,-0.16,-0.03,0.011,0.063,0.054,0.009,-0.037,-0.062
LENG8 (UniProt Q96PV6),-0.012,-0.075,0.042,-0.198,0.085,0.298,0,0.09,-0.144,-0.091
ILVBL (UniProt A1L0T0),-0.053,-0.036,-0.022,-0.007,-0.041,0.002,0.064,-0.008,-0.009,-0.064
KEL (UniProt P23276),-0.004,0.088,-0.215,0.017,-0.022,0.03,0.019,0.108,0.115,-0.001
KSR1 (UniProt Q8IVT5),-0.333,-0.049,0.236,-0.111,0.044,0.013,0.045,-0.279,-0.118,-0.193

Target,log2 fold change [1],log2 fold change [2],log2 fold change [3],log2 fold change [4],log2 fold change (entinostat),log2 fold change (vorinostat),log2 fold change (citarinostat),log2 fold change (silmitasertib),log2 fold change [5],log2 fold change [6]
LSS (UniProt P48449),0.017,0.108,0.142,-0.049,0.003,0.052,-0.01,0.001,-0.001,-0.033
IRAK4 (UniProt Q9NWZ3),0.349 (active),-0.088,-0.281 (active),-0.008,0.053,0.05,0.002,0.027,-0.024,-0.019
MAPK8 isoform 3 (UniProt P45983),-0.05,-0.02,-0.062,-0.05,0.001,-0.027,-0.049,0.008,-0.044,0.362
MAP4K5 (UniProt Q9Y4K4),0.217,0,-0.002,-0.097,-0.012,0.074,0.02,-0.09,0.073,0.026
LTV1 (UniProt Q96GA3),0.006,0.008,0.003,0.041,0.034,-0.005,-0.038,0.147,0.132,-0.16
LIMA1 isoform 4 (UniProt Q9UHB6),0.062,-0.045,0.081,0.006,0.004,0.067,-0.024,-0.006,-0.073,-0.012
MAPK9 (UniProt P45984),-0.058,-0.023,-0.053,-0.022,-0.028,-0.058,-0.022,-0.012,-0.102,0.187
LPIN3 isoform 2 (UniProt Q9BQK8),0.014,-0.027,-0.044,0.041,-0.006,0.011,0.001,-0.116,-0.054,-0.142
MFF (UniProt Q9GZY8),-0.098,-0.224 (active),-0.125,-0.102,-0.015,0.006,-0.007,0.04,-0.06,-0.135
MICU2 (UniProt Q8IYU8),-0.095,-0.075,-0.121,-0.006,-0.014,0.073,0.042,0.076,0.04,-0.141
LMF2 (UniProt Q9BU23),-0.008,-0.001,-0.057,-0.089,-0.006,0.116,-0.068,0.008,-0.016,0.046
MAP4K4 isoform 3 (UniProt O95819),-0.199,-0.154,-0.204,-0.013,0.07,0.075,0.044,-0.024,,-0.179
LUM (UniProt P51884),-0.067,-0.108,,-0.002,-0.033,,-0.042,,0.185,0.47
MED25 isoform 3 (UniProt Q71SY5),-0.016,-0.021,-0.591 (active),0.064,0.065,-0.349,0.052,0.174,,-0.148
ITM2C (UniProt Q9NQX7),-0.309,-0.009,,-0.133,0.164,-0.032,,,0.029,
